Screening results as filed in PubChem BioAssay.
TDP1 cell CPT: qHTS for Inhibitors of human tyrosyl-DNA phosphodiesterase 1 (TDP1): qHTS in cells in presence of CPT; chicken DT40 Tdp1-/-;hTDP1 cells + 20 nM CPT, ATP luminescence, 48 h; Potency, µM (top dose mostly 46.2 µM), for the others: at the top dose activity change, negative = growth inhibition, actives largely listed as inhibitors; 12% of 420,000 active; AID 686979, 2013; further: potency means the concentration at half of the fitted maximal effect; nearly all actives have a fitted effect of over 55% in size
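Cell growth measured by CellTiter-Glo luminescence after a minimum 48 h, 37 C compound exposure with 20 nM CPT in Tdp1-knockout DT40 cells stably expressing hTDP1, seeded 400/well; qHTS titration format.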
Giardia kill: Small Molecules that selectively kill Giardia lamblia: qHTS. Giardia lamblia trophozoite viability. activity change, % at 7.66 µM, hits read low. 0.15% of 340,000 active; in the data active means activity change below about -80%; inconclusive means between about -30% and that limit;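 further: parasites exposed to compound for two days anaerobically before the ATP read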
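Viability, read as ATP luminescence: trophozoites at 100 cells/well, compound added, 48 hrs anaerobic at 37 deg C, then 15-30 min room-temperature development before reading.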
ELG1 DNA repair: qHTS screen for small molecules that inhibit ELG1-dependent DNA repair in human embryonic kidney (HEK293T) cells expressing luciferase-tagged ELG1; HEK293T ELG1-luciferase reporter, luminescence, 16 h; DNA damage induced by 5-fluorouridine; Potency, µM (top dose mostly 46.1 µM), for inactives: at the highest dose activity change, negative = inhibition, most hits filed as inhibitors; 2.3% of 330,000 active; AID 504467, 2011; further: potency means the concentration at half of the fitted maximal effect; nearly all actives have a fitted effect of over 55% in size
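Luminescence from the luciferase reporter, measured 30 min after ONE-Glo reagent at room temperature, was the read-out. Beforehand, 2,000 cells per well were exposed for 16 hr at 37 °C to 5-fluorouridine together with compound or vehicle.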
TDP1 cell noCPT: qHTS for Inhibitors of human tyrosyl-DNA phosphodiesterase 1 (TDP1): qHTS in cells in absence of CPT | AID 686978, 2013 | Potency, µM (titrated, usually from 46.2 µM), without a hit: at the highest dose activity change, negative = growth inhibition, usual class: inhibitors | DT40 Tdp1-/- hTDP1 cells, no CPT, ATP luminescence, 48 h | 15% of 420,000 active; further: potency means the concentration at half of the fitted maximal effect; nearly all actives have a fitted effect of over 55% in size
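Camptothecin absent (DMSO only). Human TDP1-complemented DT40 knockout cells, 400 cells/well, 37 °C for minimum 48 hr; ATP measured via CellTiter-Glo, 30 min dark incubation, luminescence.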
TDP1 block: qHTS Assay for Inhibitors of Tyrosyl-DNA Phosphodiesterase (TDP1); recombinant TDP1, AlphaScreen DNA substrate cleavage; Potency, µM (series often up to 130 µM), for inactives: top-dose activity change, negative = inhibition, hits mostly inhibitors; 0.28% of 350,000 active; AID 485290, 2010; further: potency means the concentration at half of the fitted maximal effect; nearly all actives have a fitted effect of over 40% in size
Target sequence (Q9NUW8 whole entry, looked up): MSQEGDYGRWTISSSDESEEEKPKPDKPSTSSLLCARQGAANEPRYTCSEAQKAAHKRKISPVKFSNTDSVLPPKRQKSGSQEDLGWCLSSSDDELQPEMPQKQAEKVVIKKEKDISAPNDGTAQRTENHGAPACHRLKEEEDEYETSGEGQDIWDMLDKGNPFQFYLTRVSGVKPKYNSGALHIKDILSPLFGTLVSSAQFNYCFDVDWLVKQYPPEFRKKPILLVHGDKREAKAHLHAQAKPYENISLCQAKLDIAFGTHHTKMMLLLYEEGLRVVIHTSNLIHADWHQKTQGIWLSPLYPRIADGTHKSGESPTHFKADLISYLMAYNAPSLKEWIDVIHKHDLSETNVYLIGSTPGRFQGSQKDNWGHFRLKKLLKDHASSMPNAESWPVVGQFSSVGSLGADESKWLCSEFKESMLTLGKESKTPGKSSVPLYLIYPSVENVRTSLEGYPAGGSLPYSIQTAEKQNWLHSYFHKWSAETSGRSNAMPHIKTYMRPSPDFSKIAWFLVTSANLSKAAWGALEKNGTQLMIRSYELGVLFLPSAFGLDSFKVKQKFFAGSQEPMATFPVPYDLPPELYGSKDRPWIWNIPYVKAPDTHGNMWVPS
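AlphaScreen read-out: signal falls as enzyme removes the 3' tyrosine-FITC from a 5'-biotinylated DNA oligo (15 nM, 5 min, RT). Enzyme was E. coli-made recombinant Tdp1 at 1 nM, exposed to compound for 15 min beforehand; beads 10 ug/ml, 10 min.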
IL-1B inflam inh: qHTS for Inhibitors of Inflammasome Signaling: IL-1-beta AlphaLISA Primary Screen | THP-1 LPS/ATP IL-1B secretion, AlphaLISA, 16 h; active compounds read low | activity change, % at 57.5 µM | 4.7% of 360,000 active | AID 743279, 2014; in the data active means activity change below about -50%; inconclusive means mostly about -30% to -49%
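THP-1 cells pretreated 1 hr with compounds (up to 57.5 uM final), then stimulated with LPS (250 ng/mL final) plus ATP (1.25 mM final); secreted IL-1B measured by AlphaLISA after 16 hr, decreased signal indicating inhibition.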
Active calls of the source: *; ? = inconclusive; / = not tested or not shown; [ ] = another dose, or the depositor's remark. Only some compounds are listed: those with a hit (about 19% of all), similar ones and a draw of the others. Unless noted, the call rests on the fitted dose curve; in most records, active means well fitted curve in the direction sought with a large enough effect; inconclusive means small, poorly fitted or top-dose-only effect, or another doubt; inactive means no such curve, though single readings can be large; an effect the other way counts as inactive or inconclusive. On the % scale 0 is the no-effect control and ±100 the full control effect.

SMILES	TDP1 cell CPT	Giardia kill	ELG1 DNA repair	TDP1 cell noCPT	TDP1 block	IL-1B inflam inh
O=c1c(-c2cc(F)cc(F)c2)nc2cnc(Nc3ccccc3)nc2n1C[C@H]1CCCO1	-14%	/	/	-7%	/	/
CC(=O)c1cccc(N=Cc2c(O)c3ccccc3oc2=O)c1	0%	4	6%	3%	3%	30
CSc1ccc(CN2CCN(C3CCCC3)C(CCO)C2)cc1 (stereo not given)	-24%	-23	6%	0%	-8%	28
COc1cc(C(=O)O)cc(NC(=O)c2cccs2)c1OC	2%	-20	?	-12%	-1%	13
Nc1ncnc(Sc2ccccc2)c1[N+](=O)[O-]	-3%	-10	?	-19%	-1%	-103*
CCOC(=O)C1=CCC(c2cccc(Cl)c2)N(S(=O)(=O)c2ccc(C)cc2)C1 (stereo not given)	15µM*	/	/	12µM*	/	34
O=C(NCc1ccccc1)C(c1cccc2ccccc12)n1c(=O)c(-c2cc3ccccc3[nH]2)nc2ccccc21 (stereo not given)	15µM*	/	/	?	/	55
CCCCn1cnc2c(c(-c3ccccc3)c(-c3ccccc3)n2Cc2ccco2)c1=N	-3%	4	?	-16%	5%	-73*
CC1CCCCN1CCNC(=O)C1CCCN(S(=O)(=O)c2cccc3nsnc23)C1 (stereo not given)	6%	-7	?	0%	0%	3
O=C1NC(Cc2ccc(O)cc2)c2nc3cc(F)ccc3c(=O)n2-c2cc(Cl)ccc21 (stereo not given)	/	/	14%	/	1%	/
COc1ccc(OC)c(CCNC(=O)c2cc3cccc4c3n2CCS4)c1	?	/	/	?	3%	/
CC(C)[C@H](NC(=O)c1ccco1)C(=O)N(C)Cc1ccc(C(F)(F)F)cc1	?	-23	-3%	?	14%	19
CCSc1ccccc1C(=O)N1CCN(Cc2ccc3c(c2)OCO3)CC1	-18%	-1	-6%	-11%	6%	?
CCOC(=O)C1CCN(CC(=O)Nc2ccc(S(=O)(=O)N3CCC(C)CC3)cc2)CC1	?	-28	?	21µM*	/	18
CC(O)C1CCC2C3CC[C@H]4CC(O)CCC4(C)C3CC3(OCCO3)C12C (stereo not given in full)	-29%	-19	-7%	21µM*	4%	6
CCOC(=O)c1cnc2c(C)cccc2c1NCCc1ccc(OC)c(OC)c1	16µM*	5	23µM*	23µM*	1%	-6
O=C(Nc1nc(-c2ccccc2)cs1)C1CCCO1 (stereo not given)	-5%	-9	?	-12%	2%	2
Cc1cc(C)c(S(=O)(=O)NCC(c2ccco2)N2CCc3ccccc3C2)c(C)c1 (stereo not given)	?	-5	4%	?	0%	-10
CCc1ccc(NC(=O)c2ccc(CN3CC(=O)N4CCCCC4C3=O)cc2)cc1 (stereo not given)	?	/	/	21µM*	6%	/
Cc1ccc(OCC(=O)Nc2cccc(S(=O)(=O)NC3=NCCCCC3)c2)cc1C	?	-11	2%	?	4%	17
CC(=O)c1cn(-c2ccc(Cl)cc2)c(=O)n(Cc2ccc(F)cc2)c1=O	?	5	-1%	9.2µM*	0%	-5
CN1CCN(C(=O)CCN2C(=O)/C(=C\c3ccccc3F)SC2=S)CC1	-104%	11	2%	?	7%	-51*
COC(=O)[C@]1(Cc2ccccc2)N[C@H](CN(C)C(=O)C2CCCCC2)[C@@H]2C(=O)N(C)C(=O)[C@@H]21	-1%	14	0%	-8%	0%	-9
Cc1ccc(C)c(CSc2c(C(C)C)cnc3c2c(=O)n(C)c(=O)n3C)c1	18µM*	/	/	?	5%	/
COc1cccc2c(Cl)c(CC=C(Cl)Cl)c(C)nc12	-29%	3	-1%	-29%	-2%	-50*
SMILES	TDP1 cell CPT	Giardia kill	ELG1 DNA repair	TDP1 cell noCPT	TDP1 block	IL-1B inflam inh
COc1ccccc1N1CCN(C(=O)c2cn(Cc3ccccc3)nc2-c2cccnc2)CC1	?	14	-24%	-15%	0%	49
CN1CCN(c2cc(-c3cccc(C(=O)O)c3)nc3ccnn23)CC1	-15%	/	/	-13%	/	0
O=C1C(NS(=O)(=O)c2cccs2)=C(N2CCN(c3cccc(C(F)(F)F)c3)CC2)C(=O)c2ccccc21	16µM*	-15	?	23µM*	14%	-24
O=C(Cn1cncn1)N/N=C/c1ccccc1O	15µM*	-10	?	13µM*	6%	37
O=C(O)c1cc(-c2ccccc2)nn1Cc1ccccc1	7%	/	/	-19%	-7%	/
COc1ccc(OC)c(CCNC(=O)C(C)n2nc(C)c3c(C)n(-c4ccccc4)nc3c2=O)c1 (stereo not given)	?	13	?	?	6%	0
Cc1cccc(NC(=S)NNC(=O)c2ccco2)c1	-16%	-5	?	-9%	11%	-27
COc1ccc(C(=O)NC2CCN(C(=O)NCc3ccccc3)CC2)cc1	6%	-1	3%	-4%	-14%	2
CCOC(=O)[C@]12CCCC=C1N(Cc1ccccc1)C(=O)[C@H](CC(=O)NCCCOC)C2	?	/	/	?	/	0
COC(=O)[C@@H]1CCCN1C(=O)c1cnn(-c2nccc(-c3cc(C)sc3C)n2)c1C1CC1	9%[9.04 µM]	/	/	?	/	/
COc1ccc(NC(=O)CN2C(=O)C(=O)c3ccccc32)c(OC)c1	4.1µM*	/	/	6.5µM*	0%	/
COc1cc(OC)c(-c2nn3c(-c4cc(C)[nH]n4)nnc3s2)cc1OC	7.1µM*	11	/	4.5µM*	1%	/
CN1C(=O)C2(OCC(CO)([N+](=O)[O-])CO2)c2ccccc21 (stereo not given)	-5%	-2	?	1%	/	-11
CCCc1nc2sc3ccccc3c(=O)c2c(=O)n1Cc1ccc(OC)cc1	13µM*	-22	23µM*	21µM*	4%	40
CCCN(CCC)c1nc(C#N)nc(N(CCC)CCC)n1	?	11	-20%	?	-10%	-7
CCSc1nc2ccccc2n1C(=O)/C=C/c1ccc(OC)c(OC)c1	4.1µM*	20	?	3.3µM*	-3%	-103*
C/C(=N\NC(=O)c1nnn(-c2nonc2N)c1-c1ccc2c(c1)OCO2)c1cccs1	1.6µM*	1	2%	?	1%	8
